# The list is not random: actives were taken first. Their share in the collection is about 8.7%.
# 12-LOX inh = Primary qHTS assay for inhibitors of human arachidonate 12S-lipoxygenase (ALOX12): Round 2 | Polyunsaturated fatty acid lipoxygenase ALOX12 (Homo sapiens), P18054 | purified 12hLO, xylenol orange hydroperoxide absorbance | Potency, µM (top dose mostly 108 µM), without a hit: at the highest dose activity change, negative = inhibition, usual class: inhibitors | actives 1.1% (n = 580,000) | AID 1671190, 2021; note: % is set by controls: 0 for no effect and ±100 for the full control effect
#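 Hydroperoxide product was detected by ferrous iron/xylenol orange as the 573 to 405 nm absorbance ratio. Arachidonic acid at 40 uM (final) was turned over for 30 min at room temperature by 150 nM human 12hLO, pH 7.0 Hepes buffer, after 15 min compound preincubation.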
# Sfp inh = qHTS Assay for Inhibitors of Bacillus subtilis Sfp phosphopantetheinyl transferase (PPTase); 4'-phosphopantetheinyl transferase ffp (Bacillus subtilis), Q9F4F7; Biochemical Sfp PPTase activity, qHTS; Potency, µM, without a hit: largest response in the series, negative = inhibition, actives largely listed as inhibitors; actives 3.5% (n = 310,000); AID 1490, 2009;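 note: the enzyme is Sfp with the accession as filed and its product quenches rhodamine fluorescence; 0% = enzyme reaction without inhibitor and -100% = no enzyme wells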
#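 Compounds were incubated with enzyme (final 15 nM) for 15 min at room temperature before substrate addition started the reaction. Fluorescence at 525 nm excitation, 598 nm emission was recorded immediately and after 30 minutes.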
# G9a block = qHTS Assay for Inhibitors of Histone Lysine Methyltransferase G9a | actives 8.8% (n = 350,000) | Histone-lysine N-methyltransferase EHMT2 (Homo sapiens), Q96KQ7 | G9a H3K9 monomethylation, AlphaScreen, 2 h | Potency, µM (top dose mostly 102 µM), for the others: at the top dose activity, negative = inhibition, actives largely listed as inhibitors | AID 504332, 2011; note: % is set by controls: 0 for no effect and ±100 for the full control effect; nearly all actives have a fitted effect of over 75% in size
# Target sequence (Q96KQ7 913-1193 limits assumed): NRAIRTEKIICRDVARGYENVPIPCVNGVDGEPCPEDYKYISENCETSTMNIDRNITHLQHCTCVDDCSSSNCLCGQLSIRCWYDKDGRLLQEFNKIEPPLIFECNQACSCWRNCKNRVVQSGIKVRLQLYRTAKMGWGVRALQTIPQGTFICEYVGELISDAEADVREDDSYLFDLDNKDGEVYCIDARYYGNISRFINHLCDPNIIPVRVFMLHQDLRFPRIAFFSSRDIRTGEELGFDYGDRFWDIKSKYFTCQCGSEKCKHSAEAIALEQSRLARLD
#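 Readings reflect AlphaScreen signal from monomethyl-H3K9 antibody detection. HMT at 20 nM; substrate b-H3K9 500 nM; cofactor SAM 20 uM; 2 h RT reaction; compounds tested as titrations in qHTS with 15 min preincubation.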
# JMJD2A Tudor inh = qHTS Assay for Inhibitors of JMJD2A-Tudor Domain; actives 4.4% (n = 390,000); Potency, µM (series often up to 114 µM), for the others: top-dose activity change, negative = inhibition, usual class: inhibitors; AlphaScreen JMJD2A-Tudor / H3K4me3 peptide binding; Lysine-specific demethylase 4A (Homo sapiens), O75164; note: % is set by controls: 0 for no effect and ±100 for the full control effect; nearly all actives have a fitted effect of over 50% in size
# HP1b chromo inh = HTS for Inhibitors of HP1-beta Chromodomain Interactions with Methylated Histone Tails; Chromobox protein homolog 1 (Homo sapiens), P83916; AlphaScreen HP1-beta / biotin-H3K9me3 peptide binding; Potency, µM (doses to about 114 µM), for the others: top-dose activity change, negative = inhibition, hits mostly inhibitors; actives 0.56% (n = 390,000); note: nearly all actives have a fitted effect of over 70% in size
# Target sequence (P83916 whole entry, looked up): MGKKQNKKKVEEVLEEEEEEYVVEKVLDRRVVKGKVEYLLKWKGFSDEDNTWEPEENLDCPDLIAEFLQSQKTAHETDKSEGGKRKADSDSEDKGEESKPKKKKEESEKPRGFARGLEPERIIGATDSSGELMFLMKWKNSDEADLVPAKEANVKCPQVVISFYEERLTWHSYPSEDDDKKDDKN
#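 Compound inhibition of the preformed complex between 50 nM HP1-beta and 50 nM biotinylated H3K9me3 peptide was read by AlphaScreen. Buffer was PBS pH 7.4 with 0.01% Tween-20. Incubations ran 30 min at room temperature, with 10 ug/mL donor/acceptor beads.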
# BAZ2B inh = qHTS Assay for Inhibitors of BAZ2B; Potency, µM (doses to about 114 µM), inactives show at the highest dose activity change, negative = inhibition, usual class: inhibitors; AlphaScreen BAZ2B-H3K14Ac peptide displacement; Bromodomain adjacent to zinc finger domain protein 2B (Homo sapiens), Q9UIF8; actives 4.4% (n = 360,000); note: % is set by controls: 0 for no effect and ±100 for the full control effect; nearly all actives have a fitted effect of over 60% in size
#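 Protein-peptide AlphaScreen: BAZ2B 50 nM, b-H3K14Ac 50 nM, 1x PBS pH 7.4 + 0.01% Tween-20. Preincubation 30 min RT; cpd 30 min RT (top 110 uM); beads 20 min RT, light-protected.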
# Active calls of the source: *; i = inactive; ? = inconclusive; / = not tested or not shown; [ ] = remark or other dose. Calls come from the whole dose curve; as a rule, active = well fitted curve in the direction sought with a large enough effect; inconclusive = small, poorly fitted or top-dose-only effect, or another doubt; inactive = no such curve, though single readings can be large; an effect the other way counts as inactive or inconclusive. Potency is the fitted concentration of half-maximal effect.
SMILES,12-LOX inh,Sfp inh,G9a block,JMJD2A Tudor inh,HP1b chromo inh,BAZ2B inh
COc1cc(CN2CCN(S(=O)(=O)c3ccccc3)CC2)cc(OC)c1OC,?,?,28µM*,20µM*,?,?
O=C(CCCCCC(=O)N/N=C/c1cc2c(cc1[N+](=O)[O-])OCO2)N/N=C/c1cc2c(cc1[N+](=O)[O-])OCO2,29%,/,/,/,/,/
Cc1cc(Nc2cc(C)on2)n2ncnc2n1,1.3µM*,-19%,?,-6%,43%,6%
Cc1ccc(-c2nn(-c3ccccc3)cc2/C=C/C(=O)O)o1,37%,-104%,28µM*,-24%,36%,?
CC1CCC/C(=C(\C#N)c2nc(-c3ccccc3)cs2)C1 (centres undefined),-15%,/,/,/,/,/
C=CCn1c(SCC(=O)N2CCOCC2)nc2scc(-c3ccco3)c2c1=O,/,2.8µM*,?,28µM*,-23%,?
Cn1c(N)c(C(=O)Nc2ccccc2)c(=O)[nH]c1=O,-24%,/,/,-12%,27%,/
COc1ccc(C2C=C(c3ccccc3)Nc3nnnn32)cc1 (centres undefined),-16%,-11%,50µM*,-16%,31%,-1%
CC(=O)C1=C(O)C(=O)N(c2nccs2)C1c1ccc(F)cc1 (centres undefined),?,-2%,-9%,-20%,30%,1%
COc1ccc(C(=O)N2CCCC(CO)(Cc3ccccc3C)C2)o1 (centres undefined),-26%,-10%,79µM*,-17%,-17%,-34%
Cc1ccccc1CNC(=O)CCC[C@@H]1[C@H]2CCCN3CCC[C@@H](CN1Cc1cccnc1)[C@@H]23,16%,/,/,/,/,/
CCOC(=O)N1CCN(Cc2cc(=O)oc3cc(O)c(Cl)cc23)CC1,-9%,/,/,/,/,/
CCC(C)c1ccc(OC(C)C(N)=O)cc1 (centres undefined),-46%,/,/,/,/,/
Cc1ccc(S(=O)(=O)NC(C)(C)C)cc1C(=O)NCc1coc(-c2cccs2)n1,-4%,/,/,/,/,/
Cc1cc(C(=O)N/N=C/c2ccc(C)o2)c2ccccc2n1,4%,-25%,?,-8%,36%,-8%
CCOC(=O)c1c(C)[nH]c2cc(Br)c(O)cc12,4%,-19%,-14%[59 µM],-21%[57.1 µM],-12%,-1%
O=[N+]([O-])c1ccc(O)c2cccnc12,-1%,-3%,?,-20%,?,?
O=C(Nc1ccc(Cc2ccncc2)cc1)C12CC3CC(CC(Br)(C3)C1)C2,37%,/,/,/,/,/
Cc1ccc(C)c(NC(=O)CN(C)C(=O)c2cccc(-n3cccc3)c2)c1,-30%,/,40µM*,16µM*,45µM*,25µM*
O=c1ccc(-c2cc(-c3cccc4cn[nH]c34)cn3cncc23)c[nH]1,32µM*,/,/,/,/,/
Cc1cc(C)cc(NC(=O)Nc2cccs2)c1,?,/,?,-16%,18%,-25%
CCCCOC(=O)C1=C(C)Nc2ncnn2C1c1ccc(OC)c(OC)c1 (centres undefined),0%,8%,50µM*,-29%,35%,?
CC/C(=N\NC(=O)Cc1ccc(Br)cc1)c1cccs1,i,11%,56µM*,-12%,57%,-15%
Cc1ccc(C)c(C(=O)c2cc3ccccc3o2)c1,-2%,/,/,/,/,/
C#CCOCCOCCOCCNc1nc(N2CCN(C(=O)[C@H]([C@@H](C)CC)n3cc([C@@H](N)CO)nn3)CC2)nc(N2CCN(C(=O)[C@H]([C@@H](C)CC)n3cc([C@@H](N)CC(C)C)nn3)CC2)n1,/,8%,-29%[12.7 µM],50µM*,29%,50µM*
SMILES,12-LOX inh,Sfp inh,G9a block,JMJD2A Tudor inh,HP1b chromo inh,BAZ2B inh
N#C/C(=C/c1ccc(-c2ccc(C(=O)O)c(Cl)c2)o1)C(=O)NCC1CCCO1 (centres undefined),?,1%,?,-6%,-12%,56µM*
CC(C)NC(=S)N/N=C1\CCCCC1C1CCCCC1 (centres undefined),22µM*,-22%,22µM*,?,-45%,?
CCN(CC(=O)Nc1cccc(S(=O)(=O)N(C)c2ccccc2)c1)Cc1ccccc1,10%,/,9%[12.7 µM],-12%,29%,32%
O=C(C1CC1)N1CCc2nc(C3CC3)nc(-c3ccc(Cl)cc3)c2C1,20%,/,/,/,/,/
O=C1/C(=C\c2ccc(Br)o2)SC(=Nc2ccccc2)N1c1ccccc1,0%,-16%,40µM*,25µM*,-32%,8.9µM*
Oc1c(N=NC(=S)Nc2ccccc2F)c2ccccc2n1Cc1ccccc1,-13%,6%,18µM*,?,?,?
S=C(c1ccc(-c2ccc(Br)cc2)o1)N1CCOCC1,?,35µM*,14µM*,35µM*,25µM*,28µM*
C#CCOc1c(Br)cc(C2C(C(=O)OC)=C(C)NC3=C2C(=O)c2ccccc23)cc1OCC (centres undefined),?,/,10µM*,11µM*,?,?
COc1ccc(C2CC(c3ccccc3)=NN2C(=S)Nc2ccccc2)cc1 (centres undefined),-13%,13%,?,-28%,20%,?
COc1ccccc1NC(=O)CSC1=Nc2ccccc2C2=NC(CC(=O)NCc3ccc4c(c3)OCO4)C(=O)N12 (centres undefined),?,/,-3%[59 µM],-31%,7%,-16%
Nc1ccccc1C(=O)N=Nc1[nH]c(N)c2ccccc12,5%,6%,8%[59 µM],79µM*,31%,35µM*
O=c1[nH]c(=O)n(Cc2ccccc2)c2c1CN(Cc1ccco1)CN2,0%,/,/,/,/,/
Cc1nc(C(=O)NCC(=O)c2ccccc2)c(C(F)(F)F)o1,?,12%,23%,-1%,29%,-11%
NC(=O)c1ccccc1NC(=S)NC(=O)c1ccc(Br)o1,?,22µM*,45µM*,-17%,-8%,2%
CCc1cccc(C)c1NC(=O)CCS(=O)(=O)c1ccc2c(c1)oc(=O)n2C,?,/,10µM*,79µM*,?,3%[57.1 µM]
CCc1cccc(NC(=O)CN2C(=O)CCc3cc(S(=O)(=O)N4CCOCC4)ccc32)c1,?,/,23%[59 µM],-18%,11%,-17%
O=C(NCC(O)COc1cccc(C(F)(F)F)c1)C1CCCCC1 (centres undefined),24%,/,/,/,/,/
CC(=O)Nc1ccc(NC(=O)c2ccccc2OCC2CCCO2)cc1Cl (centres undefined),20%,/,/,/,/,/

# Screening data: PubChem, National Center for Advancing Translational Sciences (NCATS)
